# FBPA Giardia inh: qHTS Assay for Inhibitors of Fructose-1,6-bisphosphate Aldolase from Giardia Lamblia | purified Giardia FBPA | A8B2U2 | 290,000 tested, 0.71% active | Potency, µM (doses to about 59.6 µM), without a hit: top-dose activity, negative = inhibition, hits mostly inhibitors; also: % is scaled to controls: 0 for no effect and ±100 for the full control effect; nearly all actives have a fitted effect of over 55% in size
# Target sequence (A8B2U2 whole entry, looked up): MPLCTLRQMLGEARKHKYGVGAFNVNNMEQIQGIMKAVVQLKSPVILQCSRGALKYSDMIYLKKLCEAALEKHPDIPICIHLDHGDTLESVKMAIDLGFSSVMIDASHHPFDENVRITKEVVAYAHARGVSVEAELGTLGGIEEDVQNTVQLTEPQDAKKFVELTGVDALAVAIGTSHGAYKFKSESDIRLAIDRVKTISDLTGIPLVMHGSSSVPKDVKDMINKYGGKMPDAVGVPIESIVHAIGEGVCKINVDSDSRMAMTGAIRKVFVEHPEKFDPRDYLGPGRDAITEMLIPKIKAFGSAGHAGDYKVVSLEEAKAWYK
#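 Giardia FBPA (40 nM reagent) was preincubated 10 min at RT with compound (up to 57.5 uM final), then substrate plus GAPDH/TPI/NAD/arsenate coupling system with diaphorase/resazurin was added; resorufin fluorescence (525/598 nm) was read after 20 min.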
# LmPK inhibitor: qHTS Assay for Inhibitors of Leishmania Mexicana Pyruvate Kinase (LmPK). Q27686. purified LmPK, Kinase-Glo ATP luminescence, 1 h. Potency, µM (highest dose often 57.5 µM), inactives show at the top dose activity change, negative = inhibition, actives largely listed as inhibitors. 290,000 tested, 0.37% active; also: % is scaled to controls: 0 for no effect and ±100 for the full control effect
# Target sequence (Q27686 whole entry, looked up): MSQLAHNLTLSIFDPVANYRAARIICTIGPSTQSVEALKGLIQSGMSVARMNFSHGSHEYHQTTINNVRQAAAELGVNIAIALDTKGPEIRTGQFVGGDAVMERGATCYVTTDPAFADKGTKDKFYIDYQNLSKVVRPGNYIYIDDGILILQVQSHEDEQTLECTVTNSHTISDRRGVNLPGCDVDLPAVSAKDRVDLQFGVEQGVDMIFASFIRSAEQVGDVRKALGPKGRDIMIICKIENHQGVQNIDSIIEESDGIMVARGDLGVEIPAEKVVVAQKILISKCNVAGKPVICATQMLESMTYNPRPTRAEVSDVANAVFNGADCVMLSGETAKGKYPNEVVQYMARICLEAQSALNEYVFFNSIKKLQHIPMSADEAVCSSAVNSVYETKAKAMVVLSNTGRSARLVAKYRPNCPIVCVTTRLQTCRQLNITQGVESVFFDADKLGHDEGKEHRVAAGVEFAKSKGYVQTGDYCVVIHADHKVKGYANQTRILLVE
#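 qHTS format; LmPK 0.1 nM; substrates PEP 0.5 mM and ADP 0.1 mM. One-hour room-temperature incubation, then coupled luciferase luminescence; 0.5 nM enzyme wells mark activation.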
# NS1 inh: qHTS Assay for Inhibitors of Influenza NS1 Protein Function | Potency, µM (doses to about 46.1 µM), for the others: at the top dose activity, positive = more growth | 270,000 tested, 0.4% active | AID 2326, 2010; calls by dose curve; also: actives are rising curves; nearly all actives have a fitted effect of over 50% in size
#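 OD600 was taken as the measure of yeast growth restored by compound in an NS1-expressing S. cerevisiae strain. Cells had been washed out of glucose medium and diluted 1:100 into galactose -URA medium, pH 6.0.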
# RE007 growth inh: qHTS Assay for Inhibitors of the HIV-1 protein Vpr; S. pombe RE007 Vpr strain, BacTiter-Glo ATP luminescence, 24 h; Potency, µM (series often up to 92.2 µM), without a hit: at the highest dose activity change, negative = less growth, actives largely listed as inhibitors; 360,000 tested, 0.21% active; AID 651644, 2012; active = well fitted falling curve with a large enough effect; inconclusive = small, poorly fitted or top-dose-only effect; inactive = no such curve, though single readings can be large or run the other way; also: % is scaled to controls: 0 for no effect and ±100 for the full control effect; nearly all actives have a fitted effect of over 50% in size
#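 Fission yeast strain RE007, carrying one chromosomally integrated HIV-1 vpr copy, was seeded at OD 0.01 in PMG+AL medium with 23 nL pinned compound. After 24 h at 30 °C and 99% humidity, viability was read by BacTiter-Glo luminescence.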
# Tb PYK inh: qHTS of Trypanosoma Brucei Inhibitors; TbPYK enzyme, Kinase-Glo Plus ATP luminescence, 45 min; Potency, µM (doses to about 76.8 µM), inactives show at the top dose activity, negative = inhibition, usual class: inhibitors; 410,000 tested, 0.12% active; also: % is scaled to controls: 0 for no effect and ±100 for the full control effect; nearly all actives have a fitted effect of over 50% in size
#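 Readout: single end-point luminescence (Kinase-Glo Plus, 10 min). Reaction conditions were TbPYK/substrate plus 130 uM ADP, 45 min at RT, pH 7.2 TEA buffer. No-enzyme wells served as controls, and data were normalized before concentration-response fitting.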
# Sm TGR block: qHTS Assay for the Inhibitors of Schistosoma Mansoni Peroxiredoxins. Schistosoma mansoni thioredoxin glutathione reductase (TGR), Q962Y6. 360,000 tested, 3% active. Potency, µM (doses to about 114 µM), without a hit: top-dose activity change, negative = inhibition, actives largely listed as inhibitors. purified TGR, DTNB reduction, TNB absorbance 405 nm. AID 485364, 2010; also: % is scaled to controls: 0 for no effect and ±100 for the full control effect; nearly all actives have a fitted effect of over 60% in size
#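 First, TGR (20 nM dispensed) and NADPH were mixed with compound. Second, a 15 min room-temperature incubation followed. Third, further NADPH and then DTNB were added to start the reaction. Finally, TNB absorbance was monitored kinetically.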
# The depositor's hits bear a star; ? = inconclusive; · = not tested or not shown; [ ] = remark or other dose. Rows were chosen to be rich in hits. Some 3.5% of all compounds tested hit in one or more screens of this group. Unless noted, calls follow the shape of the dose curve; as a rule, active = well fitted curve in the direction sought with a large enough effect; inconclusive = small, poorly fitted or top-dose-only effect, or another doubt; inactive = no such curve, though single readings can be large; an effect the other way counts as inactive or inconclusive. Potency is read from the fitted curve at half-maximal effect.
SMILES,FBPA Giardia inh,LmPK inhibitor,NS1 inh,RE007 growth inh,Tb PYK inh,Sm TGR block
Cc1ccc(C(=O)N[C@@H](C)CN2C3=NC[C@@H](Cc4ccccc4)N3C[C@H]2Cc2ccc(O)cc2)cc1Br,1.4%,-1.8%,3.5%,9.3%,-17.2%,50.1µM*
CCC(C)(C)n1nnnc1C(c1cc2cccc(C)c2[nH]c1=O)N1CCCC1 (stereo not drawn),-18.5%,-5.6%,-13.7%,-6.4%,-3.9%,10µM*
O=C(NCC1CCCO1)c1ccc(COc2ccc(F)cc2)o1 (stereo not drawn),0.9%,-9.5%,-4.3%,2.1%,-9.1%,35.5µM*
CC(C)OCCCn1c(SCc2ccccc2C#N)nc2c(sc3ccccc32)c1=O,·,·,·,·,-11.3%,4.6%
O=[N+]([O-])c1ccc(S(=O)(=O)CC(CN2CCCCC2)N2CCCCC2)cc1 (stereo not drawn),1.4%,4.6%,·,-0.5%,0.7%,7.94µM*
COc1ccc(C)cc1NC(=O)C(=O)NCCc1csc2nc(-c3ccccc3F)nn12,·,·,·,·,2.2%,0.7%
CCc1ccccc1NC(=O)/C(=C/c1ccco1)c1ccccc1,-13.2%,3.3%,-11.7%,-7.7%,-5.6%,35.5µM*
COc1ccc(CCNC(=O)CCn2c(=O)c3ccccc3n(Cc3c(C)cc(C)cc3C)c2=O)cc1OC,·,·,·,·,3.3%,3.0%
O=C(C=Cc1ccccn1)c1ccccc1O,·,·,·,?,-12.0%,·
COc1ccc(-n2cc(-c3ccccc3)c3c(NCCc4ccc(OC)c(OC)c4)ncnc32)cc1,·,·,·,·,-1.2%,3.8%
COc1ccc(/C=N/N=C2/NC(=O)C(CC(=O)O)S2)cc1OCc1ccc(Cl)cc1 (stereo not drawn),2.0%,?,4.3%,34.0%,?,-3.5%
Cc1c(N=Cc2ccc(-c3ccc(Cl)cc3)o2)c(=O)n(-c2ccccc2)n1C,-2.0%,-2.2%,-61.4%,7.9%,7.2%,3.2%
COc1ccc(-c2noc(CC(=O)Nc3ccc(F)cc3F)n2)cc1,·,·,·,·,2.7%,2.3%
Cc1ccc(C)n1-c1ccc(N2CCOCC2)c([N+](=O)[O-])c1,-13.7%,-3.7%,?,1.3%,-7.0%,35.5µM*
CCOC(=O)C(=CNc1ccc(Cl)cn1)C(=O)OCC,1.6%,-7.1%,5.3%,10.3%,-0.1%,5.2%
CC(C)CN(C)c1nc(N)c(C(=O)N=C(N)N)nc1Cl,-6.5%,·,-11.8%,·,·,·
CCOc1ccc(N=CC2=C(O)CC(c3ccco3)CC2=O)cc1 (stereo not drawn),2.8%,2.8%,9.8%,-2.5%,-2.0%,-12.2%
O=S(=O)(c1ccc(Cl)c(NC(=S)Nc2ccccc2N2CCOCC2)c1)N1CCOCC1,-21.8%,-1.1%,7.6%,20.7%,-4.1%,35.5µM*
O=C(Nc1ccccc1N1CCCC1)c1cc(S(=O)(=O)N2CCOCC2)ccc1Cl,·,·,·,21.3%,3.5%,4.4%
CS(=O)(=O)N(CCC#N)Cc1ccc(/C=C2\C(=O)Nc3ccccc32)o1,-7.1%,1.3%,·,35.8%,-1.3%,-33.5%
CCCOC(=O)C1[C@H]2C(=O)N(Cc3ccco3)C[C@]23C=C[C@H]1O3 (stereo partly drawn),-3.0%,-1.1%,16.0%,0.4%,2.3%,25.1µM*
Cc1cccc(NC(=O)c2ccc3snnc3c2)c1,·,·,·,·,2.2%,11.9%
O=C(CCC1N=C2c3ccccc3N=C(SCc3ccccc3Cl)N2C1=O)NCc1cccs1 (stereo not drawn),·,·,·,·,-7.1%,-9.4%
CC(=O)N[C@@H]1CCSC1=O,5.1%[21.7 µM],·,·,·,-9.3%[33.2 µM],·
CNc1ccc(Br)cc(C(=O)/C=C/c2cccc(Cl)c2Cl)c1=O,?,0.1%,-0.3%,-7.8%,-15.1%,2.51µM*
SMILES,FBPA Giardia inh,LmPK inhibitor,NS1 inh,RE007 growth inh,Tb PYK inh,Sm TGR block
O=C(CN1C(=O)C2C3C=CC(C3)C2C1=O)NCc1ccco1 (stereo not drawn),-0.9%,3.9%,5.1%,6.4%,-8.5%,-15.1%
O=C(C=Cc1ccccn1)c1ccccc1,·,·,·,25.1µM*,4.4%,·
COc1ccccc1-c1nc(-c2ccccn2)no1,1.1%,4.47µM*,-56.5%,?,?,6.3%
CCOc1ccccc1Nc1sc(C(=O)c2ccc(Cl)cc2)c(N)c1C#N,·,·,·,·,-3.2%,6.3%
CCOc1ccc(C2OC34CCCCC3C(C#N)(C#N)C2(C#N)C(=N)O4)cc1OC (stereo not drawn),?,11.6%,22.8%,-2.1%,-4.2%,50.1µM*
O=C(O)c1ccc(N2C(=O)CC(N3CCN(c4cccc(C(F)(F)F)c4)CC3)C2=O)cc1 (stereo not drawn),2.0%,-0.4%,6.6%,-15.2%,1.2%,89.1µM*
COc1cccc(/C=N/Nc2nn3cnnc3c3ccccc23)c1,-2.7%,25.1µM*,15.1%,-0.7%,-8.5%,-20.3%
O=C(/C=C/c1ccc(O)cc1)c1ccccc1,7.7%,12.6µM*,-58.1%,50.1µM*,?,-18.9%
CCOc1ccc(N2C(=O)CC(N3CCN(c4ccc(F)cc4)CC3)C2=O)cc1 (stereo not drawn),0.4%,3.4%,3.1%,-11.2%,1.2%,44.7µM*
CC(C)(C)n1ncc2c(=O)n(CC(=O)NCc3ccco3)cnc21,6.4%,0.9%,-0.5%,15.2%,1.1%,44.7µM*
O=S(=O)(c1ccc(NC(=S)Nc2ccccc2)cc1)N1CCOCC1,-16.3%,2.7%,15.0%,4.8%,11.7%,44.7µM*
S=c1[nH]nc(-c2ccncc2)n1Cc1ccccc1,-5.9%,?,9.9%,6.4%,?,0.8%
Cc1ccc(C2CC(=O)C(C=NCCN3CCN(C(=O)Cc4ccccc4)CC3)=C(O)C2)cc1 (stereo not drawn),2.2%,2.9%,-21.1%,-2.3%,2.8%,22.4µM*
Cc1cccc(C(=O)NC2CCN(C(=O)NCc3ccccc3)CC2)c1,-2.9%,-4.2%,6.9%,-1.6%,-18.3%,11.2µM*
Cc1cc(=O)oc2cc(Oc3ccc([N+](=O)[O-])cc3[N+](=O)[O-])ccc12,-5.2%,1.2%,1.7%,0.3%,0.9%,50.1µM*
Nc1sccc1C(=O)c1ccccc1,-21.6%,2.0%,-23.6%,-16.3%,-2.2%,20µM*
COC(=O)C1=COC(C)C2CN3CCc4c([nH]c5ccccc45)C3CC12 (stereo not drawn),-17.7%,-1.9%,2.9%,-14.0%,-15.8%,79.4µM*
COc1ccccc1OCC(=O)N(Cc1ccco1)Cc1ccccc1F,·,·,·,·,-2.2%,-7.9%
N/C(=N\OC(=O)c1cccc(F)c1)c1ccccc1,-0.8%,15.8µM*,-4.4%,-28.2%,-24.8%,13.1%

# Bioassay records: PubChem BioAssay, National Center for Advancing Translational Sciences (NCATS)
